Results published in ChEMBL document CHEMBL4513158, “CO-ADD screening of RKDF (India) compounds”.
Potency and affinity values are given separately.

What was measured:
Klebsiella pneumoniae = conditions: Concentration 32 ug.mL-1; ASSAY_TEST Inhibition of Bacterial Growth; detection method Absorption (OD600); MEDIA CAMHB; plate type 384well; NBS; CORNING #3640; time 18 hr
Candida albicans = conditions: 32 ug/mL
Cryptococcus neoformans = conditions: Concentration 32 ug.mL-1; ASSAY_TEST Inhibition of Fungal Growth; detection method Resazurin; Absorption (OD600-OD570); plate type 384well; NBS; CORNING #3640

SMILES | Inhibition (Klebsiella pneumoniae) | Inhibition (Candida albicans) | Inhibition (Cryptococcus neoformans)
CN(C)C(=N)NC(=N)N.Cl [METFORMIN HYDROCHLORIDE] | 14.76% | 99% | 90.72%
C=C[C@H]1[C@H](O[C@@H]2O[C@H](CO)[C@@H](O)[C@H](O)[C@H]2O)OC=C2C(=O)OCC[C@]21O [SWERTIAMARIN] | 13.48% | 14.2% | 102.17%
